Laboratory results taken from PubChem BioAssay (Tox21).
Values joined by “and” are separate entries in the source; they are usually repeats but may differ in a detail not shown here. Identical values can stand only once. Records with an inconclusive call do not appear. Entries that show only a call come without a potency. A number with no mark means an inactive call. Active and inactive are the calls of the source. Unless noted, the call rests on the fitted dose curve.

Test: qHTS assay to identify small molecule agonists of the hypoxia (HIF-1) signaling pathway (AID 1224846; active means well fitted activation curve with a large enough effect in the signal ratio in the repeat runs, not every such curve was filed as active; the % refers to the signal ratio)
Settings: HRE-bla ME-180 cells, beta-lactamase ratio, 17 h; series mostly up to 76.8 µM; activation: at the top concentration
Procedure, shortened: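 Measured by blue/green FRET after loading CCF4-AM: beta-lactamase expressed from a hypoxia response element in ME-180 cells. Test agents were delivered in DMSO and left 17 hrs; cells had been plated 5 hrs earlier in low-serum (0.5% dialyzed FBS) medium.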

Structure (SMILES) | activation | outcome
CCC(Cc1c(I)cc(I)c(N)c1I)C(=O)O (stereo not drawn) | -1.03% [at 35.5 µM] | –
CCO[Si](CCCNC(N)=O)(OCC)OCC | – | inactive
CCCCCCCCCCC(CO)CCCCCCCC (stereo not drawn) | – | inactive
CN1CCOCC1 | – | inactive
CCCN1C=CN(C)C1 | – | inactive
Nc1cc([N+](=O)[O-])ccc1C(=O)O | – | inactive
COc1cc([C@H]2Oc3cc([C@H]4Oc5cc(O)cc(O)c5C(=O)[C@@H]4O)ccc3O[C@@H]2CO)ccc1O | – | inactive
Cc1ccc(S(=O)(=O)NCl)cc1 | – | inactive
O=C(O)c1cc(=O)[nH]c(=O)[nH]1 | – | inactive
[O-]/[N+](=N\O)c1ccccc1 | – | inactive
CC(=O)Nc1ccc2c(c1)Cc1cc(NC(C)=O)ccc1-2 | – | inactive
Cc1ccc(C(C)(C)C)c(O)c1 | -0.166% | –
C[C@]12C=CC(=O)C=C1CC[C@H]1[C@@H]3C[C@@H](O)[C@](O)(C(=O)CO)[C@@]3(C)C[C@H](O)[C@@]12F | – | inactive
Cc1ccc2c(c1)C(=O)OC2=O | – | inactive
c1ccc2c(c1)ccc1ncccc12 | – | inactive
FC(F)(F)C(Cl)Br (stereo not drawn) | – | inactive
CC(C)=CCO | – | inactive
CC(=O)Oc1c(C)c(C)c2c(c1C)CC[C@@](C)(CCC[C@H](C)CCC[C@H](C)CCCC(C)C)O2 | – | inactive
CC(=O)[C@@]1(O)CC[C@H]2[C@@H]3C[C@H](C)C4=CC(=O)C=C[C@]4(C)[C@@]3(F)[C@@H](O)C[C@@]21C | – | inactive
Cc1ccc(C)c(O)c1 | – | inactive

Structure (SMILES) | activation | outcome
[Na+] | – | inactive
C1COCCN1 | – | inactive
OCCNCCO | – | inactive
COC(=O)c1ccc(C)cc1 | – | inactive
CC(C)(C)c1cccc(C(C)(C)C)c1O | -0.0806% | –
O=C1OC2(c3ccccc31)c1cc(I)c(O)c(I)c1Oc1c2cc(I)c(O)c1I | – | inactive
Oc1c(Cl)ccc(Cl)c1Cl | – | inactive
C=CN1CCCC1=O | – | inactive
NCCOCCO | – | inactive
CCCOCCO | – | inactive
CC1(C)C(C=C(Cl)Cl)C1C(=O)OCc1cccc(Oc2ccccc2)c1 (stereo not drawn) | – | inactive
Brc1nc2ccccc2s1 | – | inactive
CCCCCC=O | – | inactive
CN(C)C | – | inactive
c1ccc2c(c1)[nH]c1ccccc12 | – | inactive
O=C(O)CCCCCCCCCCCC(=O)O | 0.343% | –
NCCN | – | inactive
CC1(C)O[C@@H]2C[C@H]3[C@@H]4C[C@H](F)C5=CC(=O)C=C[C@]5(C)[C@@]4(F)[C@@H](O)C[C@]3(C)[C@]2(C(=O)CO)O1 | – | inactive
CCCCCCC(C)O (stereo not drawn) | – | inactive

Test: qHTS assay to identify small molecule agonists of H2AX - cell viability counter screen (AID 1224847); further: nearly all actives have a fitted effect of over 30% in size; further: potency means the concentration at half of the fitted maximal effect;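 on activity change, negative = cytotoxicity: wild-type CHO-K1 cells; top concentration of the series differs between compounds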
Settings: CHO-K1 viability, CellTiter-Glo luminescence, 3 h; series mostly up to 154 µM; activity change, negative = cytotoxicity: at the top concentration
Procedure, shortened: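 CHO-K1 cells plated overnight at 37C, then exposed 3 h at 37C to compounds at 15 concentrations (0.76% DMSO final). Viability by CellTiter-Glo luminescence after 30 min at room temperature.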

Structure (SMILES) | Potency | activity change, negative = cytotoxicity
CCC(Cc1c(I)cc(I)c(N)c1I)C(=O)O (stereo not drawn) | inactive | –
CCO[Si](CCCNC(N)=O)(OCC)OCC | inactive | –
CCCCCCCCCCC(CO)CCCCCCCC (stereo not drawn) | inactive | –
CN1CCOCC1 | inactive | –
CCCN1C=CN(C)C1 | inactive | –
Nc1cc([N+](=O)[O-])ccc1C(=O)O | inactive | –
COc1cc([C@H]2Oc3cc([C@H]4Oc5cc(O)cc(O)c5C(=O)[C@@H]4O)ccc3O[C@@H]2CO)ccc1O | – | -3.5% [at 70.9 µM]
Cc1ccc(S(=O)(=O)NCl)cc1 | inactive | –
O=C(O)c1cc(=O)[nH]c(=O)[nH]1 | inactive | –
[O-]/[N+](=N\O)c1ccccc1 | inactive | –
CC(=O)Nc1ccc2c(c1)Cc1cc(NC(C)=O)ccc1-2 | inactive | –
Cc1ccc(C(C)(C)C)c(O)c1 | 97.5 µM (active) and 89.8 µM (active) | –
C[C@]12C=CC(=O)C=C1CC[C@H]1[C@@H]3C[C@@H](O)[C@](O)(C(=O)CO)[C@@]3(C)C[C@H](O)[C@@]12F | inactive | –
Cc1ccc2c(c1)C(=O)OC2=O | inactive | –
c1ccc2c(c1)ccc1ncccc12 | inactive | –
FC(F)(F)C(Cl)Br (stereo not drawn) | inactive | –
CC(C)=CCO | inactive | –
CC(=O)Oc1c(C)c(C)c2c(c1C)CC[C@@](C)(CCC[C@H](C)CCC[C@H](C)CCCC(C)C)O2 | inactive | –
CC(=O)[C@@]1(O)CC[C@H]2[C@@H]3C[C@H](C)C4=CC(=O)C=C[C@]4(C)[C@@]3(F)[C@@H](O)C[C@@]21C | inactive | –
Cc1ccc(C)c(O)c1 | inactive | –

Structure (SMILES) | Potency | activity change, negative = cytotoxicity
[Na+] | inactive | –
C1COCCN1 | inactive | –
OCCNCCO | inactive | –
COC(=O)c1ccc(C)cc1 | inactive | –
CC(C)(C)c1cccc(C(C)(C)C)c1O | inactive | –
O=C1OC2(c3ccccc31)c1cc(I)c(O)c(I)c1Oc1c2cc(I)c(O)c1I | 11.3 µM (active) and 28.7 µM (active) and 8.65 µM (active) | –
Oc1c(Cl)ccc(Cl)c1Cl | inactive | –
C=CN1CCCC1=O | – | 0.612%
NCCOCCO | inactive | –
CCCOCCO | inactive | –
CC1(C)C(C=C(Cl)Cl)C1C(=O)OCc1cccc(Oc2ccccc2)c1 (stereo not drawn) | inactive | –
Brc1nc2ccccc2s1 | inactive | –
CCCCCC=O | inactive | –
CN(C)C | inactive | –
c1ccc2c(c1)[nH]c1ccccc12 | inactive | –
O=C(O)CCCCCCCCCCCC(=O)O | inactive | –
NCCN | inactive | –
CC1(C)O[C@@H]2C[C@H]3[C@@H]4C[C@H](F)C5=CC(=O)C=C[C@]5(C)[C@@]4(F)[C@@H](O)C[C@]3(C)[C@]2(C(=O)CO)O1 | inactive | –
CCCCCCC(C)O (stereo not drawn) | inactive | –
